# BRCA1 expr up: qHTS Assay to Identify Small Molecule Activators of BRCA1 Expression; MCF7-BRCA1-FFLuc reporter, luminescence, 48 h; response scale: scaled: vehicle 0%, 10 µM genistein 100%; Potency, µM (doses to about 46.1 µM), without a hit: at the highest dose activation, actives largely listed as activators; 380,000 compounds, 1.1% hits; further: potency means the concentration at half of the fitted maximal effect; nearly all actives have a fitted effect of over 80% in size
#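 48 h compound treatment of MCF7-BRCA1-FFLuc cells (phenol-red free MEM, 37 °C), then 15 min with luciferase substrate and luminescence imaging.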
# TCR activator: Activators of T cell receptors: qHTS campaign; primary human leukocytes, anti-CD3, IL-2 HTRF, 48 h; Potency, µM (doses to about 9.22 µM), without a hit: at the top dose activation of IL-2 secretion, usual class: activators; 330,000 tested, under 10 active; AID 504894, 2011; further: % of control where 0% means no effect
#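 Compounds are tested in HTS on primary human leukocytes co-incubated with a-CD3 beads for 48 hr. IL-2 output is measured by time-resolved FRET.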
# PINK1 expr mod: A Quantitative High throughput Screen to Identify Chemical Modulators of PINK1 Expression; 410,000 compounds, 0.2% hits; Potency, µM (doses to about 76.6 µM), for inactives: at the top dose activation (PINK1 increase), hits mostly activators; PINK1 immunofluorescence, high-content cytometry, 24 h; active means well fitted activation curve with a large enough effect; inconclusive means small, poorly fitted or top-dose-only effect; cell line not stated here; further: potency means the concentration at half of the fitted maximal effect; % of control where 0% means no effect; nearly all actives have a fitted effect of over 65% in size
#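 Readout is PINK1 immunofluorescence, quantified alongside mitochondrial, cell and nuclear markers by laser-scanning microplate cytometry. Cells from a stable line were exposed to compound titrations (5 concentrations) for 24 hours, with CCCP controls.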
# Akt phos inh: HTS Assay for Inhibitors of Akt Phophorylation: Primary Screen. AID 651550, 2012. 360,000 compounds, 0.32% hits. Neuro2A IGF-stimulated pAkt S473 HTRF, 20 min; active compounds read low. activity change, % for hits at 50 µM; in the data active means activity change below about -80%; inconclusive means mostly about -51% to -80%; further: on the % scale 0 is the no-effect control and ±100 the full control effect
#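 Single-point screen (50 µM final compound) in Neuro2A cells stimulated 20 min with 6 nM IGF at 37 deg C. After lysis, Ser473-phosphorylated Akt read by HTRF (ex 330 nm, em 615/665 nm) as the 665/615 ratio.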
# Active calls of the source: *; i = inactive; ? = inconclusive; . = no result given; [ ] = remark or other dose. In the library only some 1.5% were active in any assay of this set; here they are far more common. Unless noted, the call rests on the fitted dose curve; in most records, active means well fitted curve in the direction sought with a large enough effect; inconclusive means small, poorly fitted or top-dose-only effect, or another doubt; inactive means no such curve, though single readings can be large; an effect the other way counts as inactive or inconclusive.
SMILES,BRCA1 expr up,TCR activator,PINK1 expr mod,Akt phos inh
O=C(c1cc(-c2ccncc2)nc2ccc(Br)cc12)N1CCN(c2ccccn2)CC1,-3.4%,2.2%,-1.0%,-114.3%*
COc1cc(NC(=O)CC(C)C)ccc1NC(=O)c1ccco1,7.94µM*,-31.1%,.,i
O=C(O)c1ccc(/C=N/N2CCN(c3ccccc3)CC2)cc1,4.47µM*,.,-1.6%,i
Cc1csc(SCC(=O)Nc2ccccc2)n1,-0.8%,-0.2%,-0.8%,i
Cc1ccc2c(c1)cc1c(=O)[nH]ncn12,11.2µM*,-8.2%,-1.5%,i
COc1ccc(CNc2nc(Cl)nc3nc[nH]c23)cc1,-2.1%,.,-0.3%,.
CCOC(=O)c1c(C)oc2nc(C)nc(NCCCN3CCN(c4ccccc4OC)CC3)c12,.,.,3.6%,.
Cc1ccc(C)c(Cn2c3ccccc3c3cnn(CC(=O)NC4CCCCCC4)c(=O)c32)c1,.,.,0.8%,.
O=C(Nc1nccs1)c1ccc(Br)s1,10µM*,-3.3%,-0.3%,i
Cc1cnc(Nc2nc3ccccc3o2)nc1C(=O)Nc1cccc(C(F)(F)F)c1,-37.2%,-1.5%,?,-94.5%*
COc1ccc(CC(=O)N/N=C/C=C/c2ccc3c(c2)OCO3)cc1OC,-15.9%,2.0%,-0.3%,i
CCCc1noc(-c2ccc(N3CCCCC3)c([N+](=O)[O-])c2)n1,7.08µM*,.,4.6%,.
CN1CC=C2C(C#N)=C(N)C(C#N)(C#N)C(Cc3ccccc3)C2C1 (centres undefined),1.4%,-4.8%,17.8µM*,i
O=C(Nc1ccc(Br)cc1)N1CCCCCC1,0.0%,-6.2%,2.1%,i
Cc1cc(C(=O)COC(=O)c2ccc3c(c2)OCO3)c(C)n1Cc1cccs1,5.01µM*,3.7%,1.2%,i
Cc1ccc(Nc2cc(C)nc(-c3ccccc3)n2)cc1,3.16µM*,-0.4%,3.7%,i
O=C(CSc1nnc2ccccn12)Nc1cccc(-c2nc3ccccc3s2)c1,5.01µM*,-0.2%,5.5%,i
CCn1c(-c2ccccc2F)nc2cc(NC(C)=O)cc(C(=O)NCC3CCOCC3)c21,.,.,0.1%,.
O=C(CSc1nc(-c2ccccc2)cs1)Nc1nccs1,-2.6%,.,6.8%,i
CC(C)n1nnnc1SCC(=O)c1ccc2c(c1)OCCO2,3.4%,3.1%,-1.2%,i
CN(C)/C=C/C(=O)c1ccc(-n2cccc2)cc1,7.94µM*,-0.7%,0.5%,i
C/C(=N\Nc1nccnc1Cl)c1ccc(O)cc1,67.9%,15.5%,0.7%,i
O=C(O)CCc1ccc(-c2ccccc2)n1-c1cccc(C(=O)O)c1,12.6µM*,-3.5%,4.5%,i
CC1CC(C)CN(C(=O)c2ccc3ccccc3c2)C1 (centres undefined),14.0%,-2.9%,0.6%,i
CC(C)=CC(=O)Nc1ccc(OCc2ccccc2)cc1,2.82µM*,-3.2%,1.3%,i
SMILES,BRCA1 expr up,TCR activator,PINK1 expr mod,Akt phos inh
COc1cccc(NC(=O)c2ccc(NC(=O)C(C)C)cc2)c1,10µM*,-1.6%,1.3%,i
C=CCn1cccc(C(=O)Nc2ccc(C)c(C)c2)c1=O,3.16µM*,4.9%,4.1%,i
COc1cccc(CNC(=O)c2c(OC)cc(=O)n3c2CCN(C(=O)c2cc(C)ccc2C)CC3)c1,.,.,1.6%,.
COc1ccc(C(C(=O)NC2CCCC2)N(C(=O)c2snc(-c3ccc(F)cc3)c2N)c2ccc(F)cc2)cc1 (centres undefined),6.0%,-10.8%,15.8µM*,i
O=c1oc2ccccc2cc1-c1nc(-c2ccccc2)no1,12.6µM*,-6.9%,5.2%,i
COc1ccc(C(=O)NCC2OCCc3ccccc32)c(O)c1 (centres undefined),11.2µM*,-6.5%,0.9%,i
CCOC(=O)c1ccc2c(c1)nc(SC/C(O)=C(\C#N)c1nc3ccccc3[nH]1)n2CC,-8.1%,-3.0%,39.8µM*,i
CC(C)N1CCN(C(=O)c2cnn(-c3nccc(-c4ccc5c(c4)OCO5)n3)c2-c2ccco2)CC1,.,.,-0.9%,.
COc1ccc(-c2cc(C(=O)Nc3cccc(Cl)c3)no2)cc1,3.16µM*,3.1%,0.7%,i
O=c1c(-c2cccs2)nc2cnc(Oc3ccccc3)nc2n1C1CC1,.,.,0.4%,.
O=C(NC(=O)c1ccccc1O)c1ccc(C(F)(F)F)cc1,50.2%,7.1%,31.6µM*,i
Cc1cnc(C(=O)OCC(=O)c2c[nH]c3ccccc23)cn1,-11.4%,3.2%,1.5%,i
Cc1ccccc1NC(=O)CSc1ccc(-c2ccc(-n3cccn3)cc2)nn1,0.2%,1.9%,11.1%,i
Cc1cccc(N/N=C(\C#N)S(=O)(=O)C(C)(C)C)c1,-23.0%,-4.5%,3.1%,i
COc1ccc(Cc2nc3ccc(C(=O)NC(C)C)cc3o2)cc1,86.9%,2.4%,-3.7%,i
COc1ccc(C2C3=C(CC(C)(C)CC3=O)Nc3c2c(=O)[nH]c(=O)n3Cc2ccccc2)cc1 (centres undefined),-12.9%,3.6%,5.3%,-102.1%*
COc1cc([C@@H]2[C@H]3CNCC=C3C(C#N)=C(N)C2(C#N)C#N)ccc1OC(C)C,-36.8%,-3.1%,5.4%,i
O=C(/C=C/c1ccccc1)c1ccc2c(c1)OCCCCO2,2.24µM*,-0.7%,-1.8%,i
CCn1cc([N+](=O)[O-])c(C(=O)Nc2nc(-c3ccc(C)cc3)c(C)s2)n1,-22.8%,-3.4%,-1.7%,i
N#C/C(=C(/O)c1ccc(F)cc1)c1nc2ccccc2s1,-56.9%,-1.7%,15.8µM*,i
N=C(N)SCc1ccc(Cl)cc1Cl,-56.6%,-6.5%,13.7%,i
CC(C)CCN1CN(S(=O)(=O)c2cccs2)c2nc3ccccc3nc21,-2.1%,-3.0%,8.0%,-106.5%*
CCN1CCC(N[C@H]2C[C@@H](C(=O)NC)N(Cc3cccc4ccccc34)C2)CC1,.,.,-0.2%,.
Cc1ccc(-c2csc(NC(=O)c3cccc(S(=O)(=O)N4CCN(C)CC4)c3)n2)cc1,-60.2%,5.6%,0.9%,i
COc1cccc(/C=N/Nc2snc(SC)c2C#N)c1O,-29.5%,1.2%[46.1 µM],12.6µM*,i
SMILES,BRCA1 expr up,TCR activator,PINK1 expr mod,Akt phos inh
COc1cc2c(cc1OC)CN(CC(=O)Nc1ccc(C#N)cc1)CC2,0.0%,-5.1%,-0.8%,-106.8%*
Nc1c(C(=O)N2CCCC2)sc2nc3c(cc12)CCCCCC3,4.47µM*,.,9.2%,i
Cn1c2ccccc2c2cc(C(=O)N3CCOc4ccc(C(C)(O)CCn5cccn5)cc4C3)ccc21 (centres undefined),.,.,-0.2%,.
Cc1noc(-c2ccc(N3CCCCC3)c([N+](=O)[O-])c2)n1,?,.,-1.4%,.
NS(=O)(=O)c1ccc(N=NN2CCCCC2)cc1,10µM*,-2.0%,-0.4%,i
N#C/C(=N\Nc1ccc([N+](=O)[O-])cc1)C(N)=S,-43.0%,-15.4%,25.1µM*,i
COc1ccc(Nc2ncnc3ccccc23)cc1,7.94µM*,1.7%,-1.4%,i
